Bioassay records from PubChem BioAssay.
The full list was thinned out, with hits kept by preference.
PD-1 reverse act = activators reversing PD-1 mediated T-cell inhibition, primary screen, luminescence, primary human CD4 T cells, PD-L1 beads; CellTiter-Glo 96 h; activation, % (test concentration not listed); 29,000 tested, under 10 active; AID 2316, 2010; call rule not given here
STK33 inh = STK33 kinase inhibitors, primary screen, biochemical, luminescence, ADP-Glo, MBP substrate; Serine/threonine-protein kinase 33 (Homo sapiens), Q9BYT3; inhibition, % at 12.5 µM; 27,000 tested, 0.44% active; in the data active = inhibition above about 20%; inconclusive = no clear call, values can overlap the other calls
Target sequence (Q9BYT3 whole entry, looked up): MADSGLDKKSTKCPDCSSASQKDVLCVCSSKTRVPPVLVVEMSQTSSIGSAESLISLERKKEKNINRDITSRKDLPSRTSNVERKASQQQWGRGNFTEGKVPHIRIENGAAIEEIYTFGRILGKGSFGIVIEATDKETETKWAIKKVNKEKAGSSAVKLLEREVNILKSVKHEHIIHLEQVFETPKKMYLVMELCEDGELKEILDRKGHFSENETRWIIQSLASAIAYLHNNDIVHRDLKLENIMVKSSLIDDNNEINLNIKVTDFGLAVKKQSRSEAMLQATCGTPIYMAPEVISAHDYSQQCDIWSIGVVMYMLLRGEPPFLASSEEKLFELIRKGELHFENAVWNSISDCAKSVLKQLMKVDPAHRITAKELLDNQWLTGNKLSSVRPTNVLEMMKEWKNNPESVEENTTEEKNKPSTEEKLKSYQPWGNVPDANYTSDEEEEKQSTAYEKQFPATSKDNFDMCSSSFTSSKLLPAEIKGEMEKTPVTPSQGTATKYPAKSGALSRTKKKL
NOMO-1 viab = NOMO-1 AML cell viability reduction, primary screen, STK33 inhibitor project, CellTiter-Glo luminescence | NOMO-1 AML viability, 72 h | inhibition, % (test concentration not listed) | 37,000 tested, 7.5% active | AID 2330, 2010; in the data active = inhibition above about 80%; inconclusive = no clear call, values can overlap the other calls
A number is an active result; – = inactive; ? = inconclusive; · = not tested or not shown.

SMILES	PD-1 reverse act	STK33 inh	NOMO-1 viab
Cc1ccc(NC(=O)c2ccc(-n3nc(C(F)(F)F)c4c3-c3ccoc3CC4)cc2)cc1	–	·	–
CC1CN(S(=O)(=O)c2cccc(C(=O)O)c2)CC(C)O1 (centres undefined)	–	·	–
CC(C)(C)NC(=O)c1ccc(-n2nc(C(F)(F)F)c3c2-c2ccoc2CC3)cc1	–	·	–
NC(=O)c1c(NC(=O)CSc2ncn[nH]2)sc2c1CCC2	–	–	–
O=C(C1CCCO1)N1N=C(c2c(-c3ccccc3)c3cc(Cl)ccc3[nH]c2=O)CC1c1ccco1 (centres undefined)	–	–	93
COc1cc([C@@H](O)[C@@H](CO[C@@H]2O[C@H](CO)[C@@H](O)[C@H](O)[C@H]2O)Oc2ccc(/C=C/CO)cc2OC)ccc1O	–	–	–
COc1ccc(NC(=O)Nc2ccc3c(c2)CC(=O)N([C@H](C)CO)C[C@@H](C)[C@@H](CN(C)Cc2ccc(Cl)c(Cl)c2)O3)cc1	–	–	115
C[C@H](CO)N1C[C@H](C)[C@H](CN(C)Cc2ccc3c(c2)OCO3)Oc2ccc(NC(=O)Nc3ccccc3)cc2C1=O	–	–	94
Cc1c(Cl)cccc1NC(=O)c1ccccc1OCC(=O)Nc1ccc2c3c(cccc13)CC2	–	–	–
C[C@H](CO)N1C[C@H](C)[C@H](CN(C)Cc2ccc(Cl)c(Cl)c2)Oc2c(NC(=O)CCCCCC(=O)Nc3ccccc3N)cccc2C1=O	–	·	114
Cc1ccc(C(Nc2ccccn2)c2ccc3cccnc3c2O)cc1 (centres undefined)	·	–	112
C[C@@H]1CN([C@@H](C)CO)C(=O)c2cc(NC(=O)Nc3ccc4c(c3)OCO4)ccc2O[C@@H]1CN(C)Cc1ccc2c(c1)OCO2	–	–	–
O/N=C/c1c(F)cccc1F	–	·	–
Cc1cc(C)nc(SCC(=O)c2ccc(Oc3ccccc3)cc2)n1	–	–	–
COc1ccc(OCC(=O)Nc2ccc(NC(=O)c3ccco3)c(OC)c2)cc1	–	–	–
Cc1ccc(S(=O)(=O)Nc2ccc3c(c2)C(=O)N([C@H](C)CO)C[C@H](C)[C@@H](CN(C)S(=O)(=O)c2ccc(C)cc2)OCCCC[C@@H](C)O3)cc1	·	·	–
Cc1ccc(S(=O)(=O)Nc2cccc3c2O[C@@H](CN(C)Cc2ccc(C(F)(F)F)cc2)[C@@H](C)CN([C@@H](C)CO)C3=O)cc1	–	·	–
CC(=O)O[C@@]1(C)C[C@@H](OC(=O)/C=C/c2ccc(O)cc2)[C@@H]2C(C(=O)O)=COC(O[C@@H]3O[C@H](CO)[C@@H](O)[C@H](O)[C@H]3O)[C@@H]21 (some centres undefined)	–	–	–
C[C@H](CO)N1C[C@H](C)[C@@H](CN(C)Cc2ccc3c(c2)OCO3)Oc2ccc(NC(=O)C3CCCCC3)cc2C1=O	–	·	–
Cc1[nH]c2ccccc2c1Sc1ccccc1	–	·	141
CC(C)(C)c1csc(=Nc2ccc(F)cc2F)o1	–	·	–
C[C@H]1CN([C@@H](C)CO)C(=O)c2cc(NC(=O)Nc3ccc(C(F)(F)F)cc3)ccc2O[C@@H]1CN(C)CC1CCCCC1	–	·	–
CCc1ccc(C(Nc2cc(C)ccn2)c2ccc3cccnc3c2O)cc1 (centres undefined)	–	–	112
COC(=O)CN(c1ccc(C)cc1)S(=O)(=O)c1ccccc1	·	–	·
C[C@H](CO)N1C[C@H](C)[C@H](CN(C)Cc2ccc(Oc3ccccc3)cc2)Oc2ccc(NC(=O)CCCCCC(=O)Nc3ccccc3N)cc2CC1=O	–	·	139.6
SMILES	PD-1 reverse act	STK33 inh	NOMO-1 viab
C[C@@H]1CN([C@@H](C)CO)C(=O)c2cccc(NC(=O)Nc3ccc(C(F)(F)F)cc3)c2O[C@@H]1CN(C)Cc1ccc(Cl)c(Cl)c1	–	·	?
Cc1cccc(OCC(=O)Nc2c[nH]c(=O)[nH]c2=O)c1C	–	–	–
OC(CNCc1ccccc1)Cn1c2ccccc2c2ccccc21 (centres undefined)	·	–	111
CCN(CC)CCSc1nnc2c3ccccc3n(CC(N)=O)c2n1	–	·	–
COc1cc(NC(=O)Cn2nc(C(F)(F)F)cc2C)cc([N+](=O)[O-])c1	·	–	–
O=C1C=CC(O)(/C=C/C(=O)OC[C@H]2O[C@@H](Oc3ccc(O)cc3)[C@H](O)[C@@H](OC(=O)/C=C/C3(O)C=CC(=O)C=C3)[C@@H]2O)C=C1	–	52	87
COc1ccc(CN(C)C[C@H]2Oc3ccc(NC(=O)Nc4ccc(C(F)(F)F)cc4)cc3CC(=O)N([C@H](C)CO)C[C@H]2C)cc1	–	–	127.0
C[C@@H]1CN([C@H](C)CO)C(=O)Cc2cc(NC(=O)Nc3ccccc3)ccc2O[C@@H]1CN(C)Cc1ccc(Oc2ccccc2)cc1	–	–	115
Cc1ccc(Cn2nc(C)cc2C(=O)Sc2ccccc2)cc1	–	–	92.5
Cc1ccnc(NC(c2cc(C)ccc2C)c2ccc3ccc(C)nc3c2O)c1 (centres undefined)	–	–	–
C[C@@H]1CN([C@@H](C)CO)C(=O)c2cc(NC(=O)Nc3ccc(F)cc3)ccc2O[C@H]1CN(C)Cc1ccc(Cl)c(Cl)c1	–	·	124.6
CC(C)NC(=O)N(C)C[C@@H]1Oc2c(NC(=O)CCCCCC(=O)Nc3ccccc3N)cccc2C(=O)N([C@H](C)CO)C[C@H]1C	–	·	–
COc1cc(C(=O)OC[C@@]2(O)CO[C@H](OC3C(CO)OC(OC(C)/C=C/C4(O)C(C)CC(O)CC4(C)C)C(O)C3O)[C@@H]2O)cc(OC)c1O (some centres undefined)	–	–	–
COc1ccc(NC(=O)Nc2ccc3c(c2)C(=O)N([C@@H](C)CO)C[C@H](C)[C@H](CN(C)Cc2ccc4c(c2)OCO4)O3)cc1	–	–	98
C[C@@H]1CN([C@H](C)CO)C(=O)c2cc(NC(=O)Nc3ccc4c(c3)OCO4)ccc2O[C@@H]1CN(C)Cc1ccc2c(c1)OCO2	–	·	–
Cc1ccnc(NC(=O)Cn2cnc3c2c(=O)n(C)c(=O)n3C)n1	–	–	–
C[C@@H]1CCCCO[C@@H](CN(C)C(=O)Nc2cccc3ccccc23)[C@@H](C)CN([C@H](C)CO)C(=O)c2cc(NS(=O)(=O)c3ccc(F)cc3)ccc2O1	·	–	–
C[C@@H]1CN([C@H](C)CO)C(=O)Cc2cc(NS(=O)(=O)c3ccc(F)cc3)ccc2O[C@H]1CN(C)Cc1ccc(Cl)c(Cl)c1	·	–	102
O=C(c1ccc(Oc2ccccc2)cc1)c1coc2ccc(O)cc12	–	·	139
OCCCNc1ncnc2scc(-c3ccc(Br)cc3)c12	·	–	–
C=CCOC(=O)[C@H]1[C@@H]2C(=O)O[C@@H](c3ccccc3)[C@@H](c3ccccc3)N2[C@@H](c2ccc(OCCOC(=O)[C@H]3C[C@H]4C(=O)N[C@@H](Cc5ccccc5)C(=O)N4[C@H]3c3ccc(O)cc3)cc2)[C@]12C(=O)Nc1ccccc12	·	–	·
C=C[C@]1(C)CC[C@H]([C@H](C)C(=O)/C=C/C(C)(C)O)O1	–	–	–
O=c1cc(-c2ccccc2)nc2scc(-c3ccccc3)n12	–	·	–
C[C@@H]1CN([C@@H](C)CO)C(=O)c2cccc(NC(=O)NC3CCCCC3)c2O[C@H]1CN(C)CC1CC1	·	·	–
Oc1c(C(Nc2cccnc2)c2ccccc2F)ccc2cccnc12 (centres undefined)	·	–	116
C[C@@H]1CN([C@H](C)CO)C(=O)Cc2cc(NS(=O)(=O)c3ccc(Cl)cc3)ccc2O[C@H]1CN(C)Cc1ccc(-c2ccccc2)cc1	–	–	–
